“And” between values parts separate entries of the source, which are not always exact repeats. Equal values may be shown once. Inconclusive results are not listed. A structure can be active in one record and inactive in another. The source made the active and inactive calls.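 Rule for the calls, unless noted: active = normalized viability below 100% at a tested concentration; inactive = the rest.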
What was measured:
[1] = tested on: Aerobactin synthetase IucA (Klebsiella pneumoniae); test: inhibition of K. pneumoniae IucA enzyme – biochemical, Tocris library, absorbance (AID 1345561; call rule not given here;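 note: 100% = enzyme without compound and 0% = no enzyme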); conditions: purified IucA enzyme assay, absorbance (OD) read-out; stronger effect = lower value;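 tested at 8 µM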
[2] = viability loss in pontine glioma line – cell-based, SU-DIPG-XVII, MIPE5.0, CellTiter-Glo, qHTS, dose response (AID 1347060; cut-off not given, nearly all actives have AC50 up to about 26 µM;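 for AC50: cells exposed to compound for 48 hours before viability readout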); conditions: CellTiter-Glo ATP luminescence
[3] = viability loss in pontine glioma line – cell-based, JHH-DIPG-1, MIPE4.0, CellTiter-Glo, qHTS, dose response (AID 1347062; cut-off not given, nearly all actives have AC50 up to about 27 µM;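 for AC50: cells exposed to compound for two days before readout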); conditions: JHH-DIPG-1 viability, CellTiter-Glo ATP luminescence
[4] = viability loss in pontine glioma line – cell-based, SU-DIPG-XIII, MIPE5.0, CellTiter-Glo, qHTS, dose response (AID 1347064; cut-off not given, nearly all actives have AC50 up to about 23 µM); conditions: CellTiter-Glo ATP luminescence
[5] = growth inhibition of DIPG cells – cell-based, MIPE4.0 library, CellTiter-Glo luminescence, qHTS (AID 1347066; cut-off not given, nearly all actives have AC50 up to about 30 µM;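 note: cells exposed to compound for 48 hours before readout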); conditions: SU-DIPG-VI viability, CellTiter-Glo ATP luminescence
[6] = JHH-DIPG-1 glioma cell viability, MIPE5.0 library, CellTiter-Glo luminescence, qHTS (AID 1347067; cut-off not given, nearly all actives have AC50 up to about 26 µM;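 note: cells exposed to compound for 48 hours before readout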); conditions: JHH-DIPG-1 glioma viability, CellTiter-Glo ATP luminescence
[7] = viability loss with induced miR-34 in A549 – imaging, A549 dox-inducible miR-34, nuclei and caspase counts, primary screen (AID 1347080;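 active = compounds whose cell count with miR-34 switched on is under 0.7 times the count with it off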); conditions: A549 miR-34 inducible, Hoechst nuclei count, 48 h
[8] = galactose survival enhancers in mitochondrial complex I cybrids – cell-based, galactose medium, ATP luminescence, primary screen (AID 1645843;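 active = z-score of at least 1.8 in each of two replicates, scored against plate mean and spread of sample wells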;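 note: positive z means more ATP and so rescue of galactose-driven cybrid death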); conditions: complex I mutant cybrid cells, 72 h, stronger effect = higher value
[9] = viability loss in pontine glioma line – cell-based, SU-DIPG-IV, MIPE4.0, CellTiter-Glo, qHTS, dose response (AID 1347063; cut-off not given, nearly all actives have AC50 up to about 30 µM;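 note: compound exposure lasted 48 hours before the viability readout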); conditions: CellTiter-Glo ATP luminescence
[10] = MELAS cybrid and Rieske KO viability enhancers – cell-based, MELAS cybrids, Rieske KO mouse fibroblasts, CellTiter-Glo, primary screen (AID 1508586;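 active = mean z-score across replicates of 1.96 or higher in either the MELAS or the Rieske mutant cell line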;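 note: z relative to plate mean and SD of compound and empty wells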); conditions: low glucose
[11] = growth inhibition, single agents and combos, ICB984, cell-based, cisplatin or BGB combos, synergistic combos for chromothripsis tumors (AID 1671451; call rule not given here;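 note: cells exposed for 96 hours before readout; 0% = vehicle DMSO and 100% = killing by high DMSO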); conditions: ICB984 medulloblastoma cells, drug combinations, stronger effect = higher value
[12] = viability loss in pontine glioma line – cell-based, SU-DIPG-XXV, MIPE5.0, CellTiter-Glo, qHTS, dose response (AID 1347065; cut-off not given, nearly all actives have AC50 up to about 26 µM;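 note: cells exposed to compound for 48 hours before ATP readout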); conditions: CellTiter-Glo ATP luminescence
[13] = P. berghei load reduction in hepatocytes – cell-based, HepG2, luciferase luminescence, HepG2 viability, primary screen (AID 624349; in the data active = parasite load remaining mostly below about 12%, no sharp cut-off; inactive = mostly above about 10%;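 note: 100% = mean of DMSO negative control wells on the same plate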); conditions: P. berghei liver stage in HepG2, luciferase luminescence, concentration not given here; parasite load remaining: stronger effect = lower value; viability: measured here: HepG2 viability without parasites
[14] = viability loss in pontine glioma line – cell-based, SU-DIPG-XIII, MIPE4.0, CellTiter-Glo, qHTS, dose response (AID 1347061; cut-off not given, nearly all actives have AC50 up to about 37 µM;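 note: cells exposed to compound for 48 hours before readout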); conditions: CellTiter-Glo ATP luminescence
[15] = growth inhibition of DIPG cells – cell-based, MIPE5.0 library, qHTS (AID 1347068; cut-off not given, nearly all actives have IC50 up to about 30 µM); conditions: SU-DIPG-XXV viability
[16] = compounds altering HSF1 focus formation in cells – imaging, Selleck Cancer Library (AID 1347162; in the data active = plate-normalised HSF1 focus index below about 0.46); conditions: human cells, HSF1 nuclear foci imaging, at 10 µM; SSMD: measured here: HSF1 foci SSMD mean; cell count: measured here: cell number; plate-normalised HSF1 focus index: stronger effect = lower value
[17] = drug combination growth inhibition, ovarian cancer – cell-based, oncology-focused library, rucaparib conditional, profiling panel (AID 1508598); conditions: patient-derived ovarian cancer cells, CellTiter-Glo viability, 144 h, stronger effect = lower value
[18] = tested on: Hepatitis C virus NS3 helicase; test: blockers of NS3h binding to ssDNA – biochemical, fluorescence polarization, LOPAC1280 library, primary screen (AID 687035; in the data active = inhibition above about 37%); conditions: Purified HCV NS3 helicase, Cy5-dT15 ssDNA binding fluorescence polarization; stronger effect = higher value; concentration not given here
[19] = compounds altering Cy5-DNA-NS3h complex signal – biochemical, LOPAC1280, artefact control for HCV NS3 helicase inhibitor project (AID 687037; call rule not given here); conditions: Cy5-DNA-NS3h complex fluorescence interference counterscreen
[20] = stronger effect = lower value, cell number ratio, induced over uninduced
[21] = measured here: relative caspase fold change +Dox/-Dox
[22] = measured here: total cells with miR-34 induction, stronger effect = lower value
[23] = measured here: total cells without miR-34 induction
[24] = MELAS cybrid survival, CellTiter-Glo 48 h, stronger effect = higher value
[25] = Rieske KO mouse fibroblast survival, CellTiter-Glo 72 h

O=C1Nc2ccc(I)cc2/C1=C/c1cc(Br)c(O)c(Br)c1
remaining activity [1]: 117% (inactive) | outcome [2]: inactive | outcome [3]: inactive | outcome [4]: inactive | outcome [5]: inactive | outcome [6]: inactive | fold change [7, 20]: 0.983 (inactive) and 1.01 (inactive) and 0.869 (inactive) | fold change [7, 21]: 1.44 and 1.3 and 0.748 | cell count [7, 22]: 8580 and 4160 and 8980 | cell count [7, 23]: 8730 and 4120 and 10300 | z-score [8]: -0.635 (inactive) and -0.18 (inactive)

CCc1c2c(nc3ccc(O)cc13)-c1cc3c(c(=O)n1C2)COC(=O)[C@]3(O)CC
remaining activity [1]: 107% (inactive) | AC50 [2]: 0.00833 µM (active) | AC50 [9]: 0.0296 µM (active) | fold change [7, 20]: 0.769 (inactive) and 0.994 (inactive) | fold change [7, 21]: 3.45 and 2.11 | cell count [7, 22]: 1510 and 2070 | cell count [7, 23]: 1960 and 2080 | z-score [10, 24]: 0.182 (inactive) | z-score [10, 25]: -0.363 | z-score [8]: -0.66 (inactive) | inhibition ([11]; BGB IC20 combo, at 0.005 µM): 45.8% | inhibition ([11]; BGB IC40 combo, at 0.005 µM): 68.8% | inhibition ([11]; BGB IC40 combo, at 0.05 µM): 95.3% | inhibition ([11]; at 0.5 µM): -17.9% (inactive) | inhibition ([11]; cisplatin combo, at 0.05 µM): 95.2% | inhibition ([11]; cisplatin combo, at 0.5 µM): -11.4% | inhibition ([11]; cisplatin combo, at 5 µM): -28.7% | inhibition ([11]; measured here: 5 uM single agent, at 5 µM): -16.8%

COc1cc2nccc(Oc3ccc(NC(=O)Nc4ccc(F)cc4F)c(F)c3)c2cc1OC
remaining activity [1]: 115% (inactive) | AC50 [2]: 5.25 µM (active) | outcome [3]: inactive | AC50 [12]: 3.32 µM (active) | outcome [5]: inactive | AC50 [6]: 4.17 µM (active) | fold change [7, 20]: 0.97 (inactive) and 0.906 (inactive) | fold change [7, 21]: 1.3 and 1.55 | cell count [7, 22]: 1960 and 2970 | cell count [7, 23]: 2020 and 3280 | z-score [10, 24]: -0.553 (inactive) | z-score [10, 25]: 0.363 | z-score [8]: -0.37 (inactive)

COc1nccc(-c2c(-c3ccc(F)cc3)ncn2C2CCC(O)CC2)n1 (stereo unspecified)
parasite load remaining [13]: 41% (inactive) | viability [13]: 82.3% | remaining activity [1]: 92.5% (inactive) | outcome [2]: inactive | outcome [14]: inactive | outcome [3]: inactive | outcome [9]: inactive | outcome [5]: inactive | outcome [6]: inactive | outcome [15]: inactive | fold change [7, 20]: 0.979 (inactive) | fold change [7, 21]: 0.79 | cell count [7, 22]: 6910 | cell count [7, 23]: 7050 | z-score [8]: 0.59 (inactive)

CS(=O)c1ccc(-c2nc(-c3ccc(F)cc3)c(-c3ccncc3)[nH]2)cc1 (stereo unspecified)
parasite load remaining [13]: 28.5% (inactive) | viability [13]: 76.8% | remaining activity [1]: 113% (inactive) and 119% (inactive) | outcome [2]: inactive | AC50 [3]: 15.2 µM (active) | AC50 [9]: 48.1 µM (active) | outcome [4]: inactive | outcome [5]: inactive | SSMD [16]: 2.53 | cell count [16]: 7460 | plate-normalised HSF1 focus index [16]: 1.16 (inactive) | z-score [10, 24]: -0.617 (inactive) | z-score [10, 25]: 0.991 | viability ([17]; at 0.000305 µM, OCI-C5x cells, with rucaparib 10 µM, 100% = cells with rucaparib alone): 128% (inactive) | viability ([17]; at 0.000305 µM, OCI-C5x cells, without rucaparib): 139% (inactive) | viability ([17]; at 0.000305 µM, OCI-P5x cells, with rucaparib 20 µM, 100% = cells with rucaparib alone): 109% (inactive) | viability ([17]; at 0.000305 µM, OCI-P5x cells, without rucaparib): 111% (inactive) | viability ([17]; at 0.00122 µM, OCI-C5x cells, with rucaparib 10 µM, 100% = cells with rucaparib alone): 123% (inactive) | viability ([17]; at 0.00122 µM, OCI-C5x cells, without rucaparib): 135% (inactive) | viability ([17]; at 0.00122 µM, OCI-P5x cells, with rucaparib 20 µM, 100% = cells with rucaparib alone): 103% (inactive) | viability ([17]; at 0.00122 µM, OCI-P5x cells, without rucaparib): 107% (inactive) | viability ([17]; at 0.00488 µM, OCI-C5x cells, with rucaparib 10 µM, 100% = cells with rucaparib alone): 134% (inactive) | viability ([17]; at 0.00488 µM, OCI-C5x cells, without rucaparib): 139% (inactive) | viability ([17]; at 0.00488 µM, OCI-P5x cells, with rucaparib 20 µM, 100% = cells with rucaparib alone): 108% (inactive) | viability ([17]; at 0.00488 µM, OCI-P5x cells, without rucaparib): 111% (inactive) | viability ([17]; at 0.0195 µM, OCI-C5x cells, with rucaparib 10 µM, 100% = cells with rucaparib alone): 128% (inactive) | viability ([17]; at 0.0195 µM, OCI-C5x cells, without rucaparib): 145% (inactive) | viability ([17]; at 0.0195 µM, OCI-P5x cells, with rucaparib 20 µM, 100% = cells with rucaparib alone): 108% (inactive) | viability ([17]; at 0.0195 µM, OCI-P5x cells, without rucaparib): 108% (inactive) | viability ([17]; at 0.0781 µM, OCI-C5x cells, with rucaparib 10 µM, 100% = cells with rucaparib alone): 127% (inactive) | viability ([17]; at 0.0781 µM, OCI-C5x cells, without rucaparib): 164% (inactive) | viability ([17]; at 0.0781 µM, OCI-P5x cells, with rucaparib 20 µM, 100% = cells with rucaparib alone): 108% (inactive) | viability ([17]; at 0.0781 µM, OCI-P5x cells, without rucaparib): 112% (inactive) | viability ([17]; at 0.313 µM, OCI-C5x cells, with rucaparib 10 µM, 100% = cells with rucaparib alone): 129% (inactive) | viability ([17]; at 0.313 µM, OCI-C5x cells, without rucaparib): 159% (inactive) | viability ([17]; at 0.313 µM, OCI-P5x cells, with rucaparib 20 µM, 100% = cells with rucaparib alone): 119% (inactive) | viability ([17]; at 0.313 µM, OCI-P5x cells, without rucaparib): 111% (inactive) | viability ([17]; at 1.25 µM, OCI-C5x cells, with rucaparib 10 µM, 100% = cells with rucaparib alone): 116% (inactive) | viability ([17]; at 1.25 µM, OCI-C5x cells, without rucaparib): 166% (inactive) | viability ([17]; at 1.25 µM, OCI-P5x cells, with rucaparib 20 µM, 100% = cells with rucaparib alone): 130% (inactive) | viability ([17]; at 1.25 µM, OCI-P5x cells, without rucaparib): 108% (inactive) | viability ([17]; at 5 µM, OCI-C5x cells, with rucaparib 10 µM, 100% = cells with rucaparib alone): 132% (inactive) | viability ([17]; at 5 µM, OCI-C5x cells, without rucaparib): 161% (inactive) | viability ([17]; at 5 µM, OCI-P5x cells, with rucaparib 20 µM, 100% = cells with rucaparib alone): 119% (inactive) | viability ([17]; at 5 µM, OCI-P5x cells, without rucaparib): 113% (inactive) | z-score [8]: 1.98 (inactive) and 3.42 (active)

O=C(O)c1ccc2cc(-c3ccc(O)c(C45CC6CC(CC(C6)C4)C5)c3)ccc2c1
remaining activity [1]: 120% (inactive) | AC50 [2]: 0.59 µM (active) | AC50 [3]: 5.26 µM (active) | AC50 [9]: 0.332 µM (active) | AC50 [12]: 3.32 µM (active) | AC50 [6]: 3.72 µM (active) | fold change [7, 20]: 1.3 (inactive) | fold change [7, 21]: 0.838 | cell count [7, 22]: 1990 | cell count [7, 23]: 1530 | SSMD [16]: 1.71 | cell count [16]: 6920 | plate-normalised HSF1 focus index [16]: 1.1 (inactive) | z-score [8]: -0.83 (inactive)

O=C(O)C1CCCN(CCC=C(c2ccccc2)c2ccccc2)C1 (stereo unspecified)
inhibition [18]: -1% (inactive) | fluorescence ratio (interference) [19]: 0.9 (inactive) | remaining activity [1]: 104% (inactive) | outcome [2]: inactive | outcome [14]: inactive | outcome [3]: inactive | outcome [9]: inactive | outcome [4]: inactive | outcome [5]: inactive | outcome [6]: inactive | outcome [15]: inactive | fold change [7, 20]: 0.98 (inactive) and 0.952 (inactive) | fold change [7, 21]: 1.12 and 1.07 | cell count [7, 22]: 9290 and 8980 | cell count [7, 23]: 9480 and 9430 | z-score [8]: 0.12 (inactive) and 0.13 (inactive)

CCOc1cc(C(=O)Nc2ccc(Cl)c(-c3nc4ccccc4[nH]3)c2)cc(OCC)c1OCC
remaining activity [1]: 119% (inactive) | outcome [2]: inactive | AC50 [14]: 10.5 µM (active) | outcome [5]: inactive | outcome [15]: inactive | fold change [7, 20]: 0.991 (inactive) | fold change [7, 21]: 0.843 | cell count [7, 22]: 5960 | cell count [7, 23]: 6020 | SSMD [16]: 4.38 | cell count [16]: 6790 | plate-normalised HSF1 focus index [16]: 1.26 (inactive) | z-score [8]: 0.375 (inactive)

Source: PubChem BioAssay
